# Compounds with a hit are over-represented: about 4.1% of the library has one in this group of screens.
# hgDAF12 agonist: hgDAF-12 agonism, primary luciferase screen. actives 1.8% (n = 370,000). activation, % at 6.8 µM. HEK293 GAL4-hgDAF12 UAS-luciferase reporter, agonist luminescence; normalized to butyrate control;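 active = activation above a cutoff set at the mean of all screened compounds plus 3 SD, cut at about 10% in these data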
# hcDAF12 agonist: H. contortus DAF-12 activation, primary screen. AID 652067. actives 1.4% (n = 370,000). HEK293 hcDAF-12 lit1-tk-luc reporter, luminescence; 0% DMSO, 100% Δ7-dafachronic acid. activation, % at 6.8 µM;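 active = activation above the mean of all tested compounds plus 3 SD, cut at about 5.5% in these data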
# DAX1 inh-1: blocks DAX1 repression of SF-1 activated StAR promoter; HEK293T StAR-luciferase reporter, SF-1/DAX-1 repression relief; inhibition, % at 6.8 µM; actives 1.1% (n = 370,000); AID 652010;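 active = inhibition above the mean over all tested compounds plus 3 SD, cut at about 3.6% in these data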;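 also: higher inhibition means more luminescence from relief of DAX-1 repression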
# ssDAF-12 act: activators of S. stercoralis DAF-12 nuclear receptor; AID 652126; actives 1% (n = 370,000); HEK293 ssDAF-12/GRIP1 lit1-tk-luc reporter, luminescence; % of 3 µM dafachronic acid response; activation, % at 6.8 µM;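 active = activation above the mean over all tested compounds plus 3 SD, cut at about 0.9% in these data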
# DAX1 inh-2: inhibits human nuclear receptor DAX1 | inhibition, % at 6.75 µM | P51843 | actives 0.99% (n = 340,000) | HEK293 Gal4-DAX1 luciferase reporter, luminescence;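 active = inhibition above the mean over all tested compounds plus 3 SD, cut at about 4.2% in these data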;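 also: inhibition shows as a rise in luminescence from relieved DAX1 repression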
# Target sequence (P51843 207-470 limits assumed): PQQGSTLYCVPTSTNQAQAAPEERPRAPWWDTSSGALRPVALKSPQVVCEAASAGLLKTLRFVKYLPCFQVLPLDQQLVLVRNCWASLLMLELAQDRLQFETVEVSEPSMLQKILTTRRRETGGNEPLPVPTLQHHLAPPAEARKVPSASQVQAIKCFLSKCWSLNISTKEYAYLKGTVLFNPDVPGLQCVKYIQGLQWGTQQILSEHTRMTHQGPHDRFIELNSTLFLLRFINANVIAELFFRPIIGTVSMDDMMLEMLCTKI
# Numbers stand for hits; 0 = inactive; - = not tested or not shown.
SMILES,hgDAF12 agonist,hcDAF12 agonist,DAX1 inh-1,ssDAF-12 act,DAX1 inh-2
Cc1c(C(c2ccc(F)cc2)c2c(O)c3ccccc3oc2=O)c(=O)n(-c2ccccc2)n1C (centres undefined),0,0,0,0,0
Nc1ccc2c(c1)oc1ccccc12,11,0,0,0,0
O=C(c1ccc(F)cc1Cl)N1CCC2(CC1)OCCO2,0,0,0,0,0
CCCCN1C(=O)NC(=O)C2(Cc3c(nc4ccccn4c3=O)N3CCc4ccccc4C32)C1=O (centres undefined),0,6.0,0,0,0
COc1ccc([C@@H]2C[C@H]3[C@@H](CN2)CON3C)cc1,0,0,0,0,-
Cc1ccc(C(=O)C2CN(C)CC2C(=O)c2ccc(C)cc2)cc1 (centres undefined),11,0,0,0,0
COc1ccc(OC)c(-n2c(O)c(/C=C3\C=Nc4ccccc43)c(=O)[nH]c2=O)c1,0,0,0,2.9,0
O=C1NC(=O)N(Cc2ccccc2)C(=O)/C1=C/N1CCCc2ccccc21,0,5.8,0,0,0
CC1(C)NC(=S)C(C)(C)N1N=O,0,0,0,6.5,0
COc1ccccc1N1CCN(Cc2ccc(Br)s2)CC1,0,0,0,0,6.5
COc1ccc(OC(=O)N(C)C[C@H]2OCc3cnnn3CCCC(=O)N([C@@H](C)CO)C[C@@H]2C)cc1,0,0,0,0,-
N=C1c2ccccc2CN1NC(=O)c1ccccc1,0,0,0,0,0
COC(=O)C1=C[C@H]([C@@H](C)[C@H](OC)c2ccccc2Br)[C@@H]2[C@H]1c1ccccc1N2C,0,0,0,0,-
COC(=O)C1=C(C)OC(N)=C(C#N)C12C(=O)Nc1ccccc12 (centres undefined),0,0,0,0,0
O=C(O)CCl,0,0,0,0,-
C=CCn1c(O)c(C(CC)=Nc2cccc(C(F)(F)F)c2)c(=O)[nH]c1=O,0,6.1,0,0,0
COc1cc2oc(=O)c(CC(=O)N3C[C@H]4C[C@@H](C3)c3cccc(=O)n3C4)c(C)c2cc1Cl,0,0,0,0,4.8
Fc1ccccc1CCNCc1cccc2ccccc12,0,0,0,0,0
COc1ccc(CN2CCNCC2)c(OC)c1OC,0,0,0,0,0
Cc1ccc(S(=O)(=O)Cc2ccc(C(=O)N3CCC4(CC3)OCCO4)o2)cc1,0,5.8,0,0,0
Nc1nonc1OCCCCOc1nonc1N,0,0,0,3.3,0
Cc1nc2ncnn2c(C)c1CCC(=O)N1CCC2(CC1)OCCO2,0,0,0,0,4.6
CCc1ccc(-c2nn(Cc3ccccc3)cc2C=O)cc1,13,0,0,0,0
Cc1ccc(C(=O)C2CN3CCC2CC3)cc1 (centres undefined),0,0,0,0,0
COc1cc2c(cc1/C=C/[N+](=O)[O-])OCO2,0,0,0,0,0
SMILES,hgDAF12 agonist,hcDAF12 agonist,DAX1 inh-1,ssDAF-12 act,DAX1 inh-2
COc1cc(C2c3cc(O)c(OC)cc3CC3C(=O)OCC32)ccc1O (centres undefined),0,0,0,0,4.8
CN(C)c1ccc(CCN2CCOCC2)cc1,11,0,0,1.2,0
COc1ccc2c(c1)CC1(CN2C)C(=O)NC(=O)N(c2ccc(F)cc2)C1=O (centres undefined),0,6.0,0,0,0
CC(NC(=O)OC1CC2CCC1(C)C2(C)C)P(=O)(Oc1ccccc1)Oc1ccccc1 (centres undefined),0,0,-,0,-
Cc1cc([P+](=O)O)c(C)n1-c1ccc(Br)cc1,0,0,0,1.5,0
COc1ccc2c(c1)NP(=S)(c1ccccc1)N2C (centres undefined),0,0,4.5,0,5.3
COc1ccc2c(c1)C(NC(C)=O)CCc1cc(OC)c(OC)c(OC)c1-2 (centres undefined),0,0,3.9,0,0
Clc1cc(Cl)cc(CN2Cc3ccccc3-n3nncc3C2)c1,0,0,0,0,-
CCNC(=O)NC(=O)C(C)OC(=O)c1c(C)nn(Cc2ccccc2)c1Cl (centres undefined),0,0,0,0,6.3
C=CCN(CC#CCO)Cc1ccc(OC)cc1OC,0,0,0,0,-
COC(=O)CSC1=NN1c1cc(C)nc(N)n1,0,0,0,0,4.7
Cc1ccsc1C(=O)C1CCCN(CCO)C1 (centres undefined),0,0,0,0,4.8
COc1cc(C(=O)O)cc(OC)c1OC,0,0,0,0,8.4
O=C(c1cc2cc(F)ccc2[nH]1)N1CCC2(CC1)OCCO2,0,0,0,1.8,0
Cc1ccccc1CCNCc1cc2cccc(C)c2[nH]c1=O,0,0,0,1.0,5.6
O=C(c1cc(Br)ccc1Cl)N1CCC2(CC1)OCCO2,0,0,0,0,0
Cc1cc(=O)n(-c2ccccc2)n1-c1ccccc1,0,0,0,0,4.8
C=CCOC(=O)c1ccccc1N,0,0,0,0,0
S=P(c1ccccc1)(c1ccccc1)c1c[n+](Cc2ccccc2)c2ccccn12,0,0,-,0,-
C=C1C[C@]2(O)[C@@]3(C)CCC(=O)C(C)(C)C3=C(O)C(=O)[C@@]2(C)[C@@H]2C(=O)O[C@@](C)(C(=O)OC)C(=O)[C@@]12C,0,0,0,0,5.0
Cc1ccc(OC(=O)N(C)C[C@H]2OCc3cnnn3CCCC(=O)N([C@@H](C)CO)C[C@@H]2C)cc1,0,0,0,0,-
CC(C)c1ccc(N2C(=O)NC(=O)/C(=C/c3cnc(-c4ccccc4)nc3)C2=O)cc1,0,0,0,0,0
COc1cc(CN2CCNCC2)cc(OC)c1OC,0,0,0,1.0,0
COc1cc2c(c(OC)c1OC)-c1ccc(O)c(=O)cc1C(NC(C)=O)CC2 (centres undefined),0,0,0,0,6.4
O=C1NC(=S)N(C2CC2)C(=O)/C1=C/c1ccc2c(c1)CCN2CCCCl,0,0,0,0,0
Cc1ccc(-c2nc(N(C)C3CCN(C)CC3)c3ccccc3n2)cc1,0,6.0,0,0,0
COC(=O)C(O)(c1ccc(NC(=O)Oc2ccccc2)cc1)C(F)(F)F (centres undefined),0,0,0,0,5.5
Cc1cc(=O)oc2cc(OCC(=O)N3CCC(C(=O)O)(c4ccccc4)CC3)ccc12,0,0,0,0,0
Cc1cc(=O)oc2c(C)c(OCC(=O)N3CCC(C(=O)O)(c4ccccc4)CC3)ccc12,0,0,0,0,4.6
